About 83,000 compounds went through this panel and 20% of them were active in at least one assay; those are over-represented in the sample as a whole.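 Assay: single dose, 48 h. Readout: percent growth (0 = no net growth; negative = cell death). Active: <10.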 Calls of active or inactive are those of the source.
Legend:
Test in all cases: NCI-60 one-dose screen, 48 h (100 = growth as untreated, 0 = no growth, -100 = all killed)
Conditions in all cases: 10 µM unless noted
[1] = tested on: SK-MEL-2 melanoma
[2] = tested on: EKVX NSCLC
[3] = tested on: SN12C renal
[4] = tested on: UO-31 renal
[5] = tested on: TK-10 renal
[6] = tested on: ACHN renal
[7] = tested on: CAKI-1 renal
[8] = tested on: CCRF-CEM leukemia
[9] = tested on: MOLT-4 leukemia
[10] = tested on: SR leukemia
[11] = tested on: RPMI-8226 leukemia
[12] = tested on: OVCAR-8 ovarian
[13] = tested on: OVCAR-5 ovarian
[14] = tested on: OVCAR-4 ovarian
[15] = tested on: SK-OV-3 ovarian
[16] = tested on: IGROV1 ovarian
[17] = tested on: OVCAR-3 ovarian
[18] = tested on: HS 578T breast
[19] = tested on: NCI/ADR-RES ovarian

Measured: growth

CN1CCN(CCCNc2nccc(-c3c(-c4ccc(F)c(O)c4)nc4sccn34)n2)S1(=O)=O
inactive: [2] 106% | [3] 85.1% | [4] 110% | [5] 133% | [6] 82.4% | [7] 95.5% | [8] 76% | [9] 82.5% | [10] 58.1% | [11] 87.4% | [12] 96.1% | [13] 131% | [14] 133% | [15] 91.8% | [16] 98.5% | [17] 116% | [18] 97.2% | [19] 99.5%
active: [1] -1.07%

Cc1cc(Nc2cccc(C(F)(F)F)c2)n2c(nc3ccccc32)c1C#N
inactive: [1] 28.7% | [2] 31.5% | [3] 25.4% | [4] 28.3% | [5] 58.3% | [6] 46.9% | [7] 38.7% | [8] 55.8% | [9] 56.6% | [10] 31.6% | [11] 22.8% | [12] 43% | [13] 78% | [14] 34.6% | [15] 46.4% | [16] 57.6% | [17] 39.4% | [18] 68.5% | [19] 47.9%

O=S(=O)(c1ccccc1)N1CCCc2ccccc21
inactive: [1] 103% | [2] 101% | [3] 98.9% | [4] 80.4% | [5] 94.5% | [6] 99.4% | [7] 101% | [8] 92.4% | [9] 94.6% | [10] 103% | [11] 93.1% | [12] 99% | [13] 103% | [14] 113% | [15] 105% | [16] 99.5% | [17] 102% | [18] 93.2% | [19] 107%

Nc1c(C(=O)Nc2ccc(Cl)cc2)cc(-c2nc3ccccc3s2)c(=O)n1NS(=O)(=O)c1ccc(Cl)cc1
inactive: [1] 102% | [2] 85.8% | [3] 95% | [4] 85.9% | [5] 147% | [6] 103% | [7] 86.4% | [8] 97.6% | [9] 91.5% | [10] 95.2% | [11] 92.6% | [12] 100% | [13] 101% | [14] 94.4% | [15] 101% | [16] 97.4% | [17] 105% | [18] 98.4% | [19] 105%

CCC(=O)c1ccc(O)c(OC)c1
inactive: [1] 103% | [2] 114% | [3] 94.9% | [4] 101% | [5] 99.2% | [6] 103% | [7] 100% | [8] 91% | [9] 101% | [10] 108% | [11] 93.7% | [12] 99.4% | [13] 107% | [14] 107% | [15] 122% | [16] 102% | [17] 110% | [18] 95.7% | [19] 104%

COc1cc(C2CC(c3cccc(Nc4ccncc4)c3)=NN2C(C)=O)cc(OC)c1OC (centres undefined)
inactive: [1] 99.1% | [2] 87.5% | [3] 94% | [4] 89.1% | [5] 97.7% | [6] 99.5% | [7] 78.9% | [8] 92.7% | [9] 84.4% | [10] 27.3% | [11] 94.4% | [12] 97% | [13] 98.9% | [14] 83.8% | [15] 90.6% | [16] 89.2% | [17] 96.3% | [18] 86% | [19] 97.9%

CCCNC(=O)Oc1ccc(/C(=C(\C)c2ccccc2)c2ccc(OCCN3CCCCC3)cc2)cc1
active: [10] 9.19%
inactive: [1] 90.6% | [2] 82.2% | [3] 71.4% | [4] 46.5% | [5] 90.2% | [6] 91% | [7] 65.8% | [8] 72.2% | [9] 60.1% | [11] 57.7% | [12] 75.3% | [13] 78.2% | [14] 83% | [15] 79.3% | [16] 84.8% | [17] 75.6% | [18] 66.8% | [19] 77.2%

COc1ccccc1C(C[N+](=O)[O-])c1c(-c2ccccc2)[nH]c2cc(C)ccc12 (centres undefined)
inactive: [1] 62.8% | [2] 71.7% | [3] 77.9% | [4] 57.2% | [5] 118% | [6] 73.4% | [7] 38.1% | [8] 54.4% | [9] 53% | [10] 24.2% | [11] 61.5% | [12] 75.3% | [13] 89.5% | [14] 81.7% | [15] 88.6% | [16] 53.6% | [17] 76.1% | [18] 83% | [19] 50.1%

COc1cccc2c1C(=O)c1c(O)c3c(c(O)c1C2=O)C[C@@](O)(C(=O)CO)C[C@@H]3O[C@H]1C[C@H](N)[C@@H](O)[C@H](C)O1
active: [1] -72.9% | [2] 3.85% | [5] 6.82% | [6] -36.9% | [8] -20.5% | [9] -0.0958% | [10] -2.27% | [11] 6.05% | [12] 7.14% | [14] 7.72% | [15] 7.22% | [17] -0.462% | [18] -18.2%
inactive: [3] 10% | [4] 11.8% | [7] 25.1% | [13] 15.2% | [16] 18.4% | [19] 70.5%

O=c1[nH]c(=O)[nH]c(=S)[nH]1
inactive: [1] 103% | [2] 97.8% | [3] 94.3% | [4] 89.2% | [5] 95.8% | [6] 94.3% | [7] 94.9% | [8] 101% | [9] 105% | [10] 106% | [11] 106% | [12] 101% | [13] 102% | [14] 109% | [15] 111% | [16] 102% | [17] 119% | [18] 99.3% | [19] 105%

Cc1ccc(C2CC(c3cccc(Nc4ccncc4)c3)=NN2c2cc(Cl)cc(Cl)c2)cc1 (centres undefined)
inactive: [1] 96.4% | [2] 77.3% | [3] 52.4% | [4] 51.8% | [5] 72.7% | [11] 16.1% | [13] 71.1% | [14] 15% | [15] 83.4% | [16] 15.3% | [17] 61.7% | [18] 62.6% | [19] 52.1%
active: [6] -61.9% | [7] -38.8% | [8] 7.28% | [9] 1.74% | [10] 1.17% | [12] -36.5%

N#Cc1c(Nc2ccccc2)nn2cc(-c3nc4ccccc4s3)c(N)nc12
active: [14] -13.7%
inactive: [1] 97.5% | [2] 71.9% | [3] 89.6% | [4] 83.4% | [5] 107% | [6] 59% | [7] 82.6% | [8] 79.2% | [9] 93.7% | [10] 74.3% | [11] 91.9% | [12] 70.7% | [13] 88.5% | [15] 90.2% | [16] 65.5% | [17] 97% | [18] 64.3% | [19] 50.6%

COc1ccc(C(=O)c2cc(C)c(OC)c(C)c2)c(OC)c1N(C(=O)C(Cl)Cl)C(=O)C(Cl)Cl
active: [15] 1.2% | [17] -13.4% | [19] -1.2%
inactive: [1] 27.2% | [2] 56.9% | [3] 35.5% | [4] 37.8% | [5] 43.8% | [6] 22.2% | [7] 43.2% | [8] 10.7% | [9] 22.6% | [10] 20.7% | [11] 19.9% | [12] 16% | [13] 33.1% | [14] 62.1% | [16] 31.3% | [18] 22.1%

CCn1ccnc1C(=O)/C=C/c1ccc(CC(=O)Nc2ccc(F)cc2)cc1
active: [8] 7.58% | [11] 2.37% | [12] -2.13% | [17] -4.68% | [19] 4.48%
inactive: [1] 97.8% | [2] 55.2% | [3] 26.2% | [4] 39.8% | [5] 66.3% | [6] 63.6% | [7] 34.1% | [9] 24.2% | [10] 14.8% | [13] 44.5% | [14] 35.4% | [15] 86.6% | [16] 32.3% | [18] 52.5%

CCCCCCCCOC(=O)c1ccc(O)c(OC)c1
inactive: [1] 97.7% | [2] 105% | [3] 85.8% | [4] 50.8% | [5] 98.6% | [6] 103% | [7] 91.9% | [9] 12.9% | [10] 85.3% | [11] 89.2% | [12] 96.3% | [13] 107% | [14] 78.2% | [15] 103% | [16] 59.8% | [17] 101% | [18] 97.8% | [19] 96%
active: [8] 1.05%

O=C(Nc1nc2ccc(S(=O)(=O)Nc3ccc(C4(C(F)(F)F)CC4)cc3)cc2[nH]1)c1cnccn1
active: [17] -18.6%
inactive: [1] 56.3% | [2] 65.3% | [3] 44.9% | [4] 40.3% | [5] 65.9% | [6] 43.5% | [7] 28.6% | [8] 19.9% | [9] 38.7% | [10] 20% | [11] 30.3% | [12] 55.4% | [13] 56.8% | [14] 46.1% | [15] 58% | [16] 40.3% | [18] 17.6% | [19] 21%

From PubChem BioAssay (NCI)
